Article PMC5540273 (PLoS ONE, 2017)

Legend:
Conditions in all cases: concentration: 1 μM,replicates: in singlicate; n = 1
SNARK = system: T1, SNARK
T1 construct: gene NUAK2

SNRK = system: SNRK
SRC = system: SRC
SRMS = system: SRMS
SRPK1 = system: SRPK1
SRPK2 = system: SRPK2
SRPK3 = system: SRPK3
STK16 = system: STK16
STK33 = system: STK33
STK35 = system: STK35
STK36 = system: STK36
STK39 = system: STK39
SYK = system: SYK
SgK110 = system: SgK110
TAK1 = system: T2, TAK1
T2 construct: gene MAP3K7

TAOK1 = system: TAOK1
TAOK2 = system: TAOK2
TAOK3 = system: TAOK3
TBK1 = system: TBK1
TEC = system: TEC
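Further: KINOMEscan kinase panel screen.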

SMILES	%Inh (SNARK) [%]	%Inh (SNRK) [%]	%Inh (SRC) [%]	%Inh (SRMS) [%]	%Inh (SRPK1) [%]	%Inh (SRPK2) [%]	%Inh (SRPK3) [%]	%Inh (STK16) [%]	%Inh (STK33) [%]	%Inh (STK35) [%]	%Inh (STK36) [%]	%Inh (STK39) [%]	%Inh (SYK) [%]	%Inh (SgK110) [%]	%Inh (TAK1) [%]	%Inh (TAOK1) [%]	%Inh (TAOK2) [%]	%Inh (TAOK3) [%]	%Inh (TBK1) [%]	%Inh (TEC) [%]
COc1cc2c(Nc3ccc(NC(=O)c4ccccc4)cc3)ncnc2cc1OCCCN1CCOCC1 [GSK301329]	7	0	20	19	0	0	2	12	41	4	0	0	7	0	0	0	0	0	0	0
Cn1ccc2ncnc(Oc3ccc(NC(=O)Nc4cnn(C(C)(C)C)c4)c(Cl)c3)c21	10	0	82	0	74	11	0	16	7	0	7	0	0	38	85	0	15	0	10	0
c1ccc(Oc2ccc(Nc3ccnc4ccc(-c5ccccn5)cc34)cc2)cc1 [GW407034]	0	0	17	94.9	0	0	17	0	0	31	0	15	1	27	0	0	24	0	18	78
O=C(Nc1cccc(Oc2ccc3nccn3n2)c1)Nc1cccc(C(F)(F)F)c1	0	0	0	0	0	0	14	9	21	0	0	0	0	16	0	0	0	0	8	0
CC(C)c1nc(-c2cccc(NS(=O)(=O)c3ccccc3)c2)c(-c2ccnc(Nc3ccc4c(c3)CN(C)CC4)n2)s1 [GSK1649598]	35	1	100	99.5	49	0	0	28	94.8	63	100	85	0	0	51	97.2	98.5	97.8	40	94.2
Cn1ccc2ncnc(Oc3ccc(NC(=O)Nc4ccnc(C(F)(F)F)c4)c(Cl)c3)c21	0	0	13	0	49	0	0	0	0	15	0	0	0	47	2	0	0	0	0	0
CN(c1ccc2c(c1)nc(NCc1ccc(F)cc1)n2C)c1ccnc(Nc2ccc(CS(C)(=O)=O)cc2)n1.Cl [GW813244]	0	0	64	56	41	0	67	46	0	15	7	0	73	8	19	0	61	3	54	25
Cn1ccc2ncnc(Oc3ccc(NC(=O)Nc4cncc(C(F)(F)F)c4)c(Cl)c3)c21	0	0	5	0	73	0	0	4	8	0	0	0	0	9	11	0	0	0	0	0
CS(=O)c1ccc(-c2coc3ccc(-c4n[nH]c(=O)o4)cc23)cc1 (centres unmarked)	21	10	22	0	0	1	0	52	0	9	0	19	0	0	30	0	3	0	20	0
CC(=O)Nc1ccc(-c2cc3ncnc(SCC(=O)O)c3s2)cc1	15	0	11	13	0	0	13	32	0	20	1	0	1	0	17	0	0	0	15	0
CCn1c(-c2nonc2N)nc2cncc(Br)c21 [SB-738004]	31	0	0	0	0	36	0	27	13	0	0	21	8	0	68	46	1	1	16	0
C[C@@H](Oc1cc(-n2cnc3cc(-c4ccncc4)ccc32)sc1C(N)=O)c1ccccc1Cl [GSK479719]	95.4	3	26	0	89	0	64	46	1	0	0	6	52	0	0	0	0	0	0	7
CN1CCN(CCNc2nc3cc(Oc4ccc(NC(=O)Nc5cc(C(F)(F)F)ccc5F)cc4)ccc3[nH]2)CC1.Cl.Cl [GW768504]	0	0	0	18	9	0	10	0	0	0	13	0	16	57	0	0	38	0	28	0
O=C(Nc1ccccc1)c1cccc(Oc2ccc3nccn3n2)c1	0	0	0	0	2	0	0	0	12	0	5	3	14	6	11	5	0	0	0	0
Cn1ccc2ncnc(Oc3ccc(NC(=O)Nc4cccc(C(F)(F)F)c4)c(F)c3)c21	0	0	2	0	23	49	23	0	64	4	0	3	43	0	31	0	38	0	51	5
Cc1ccc2c(-c3ccnc(Nc4ccc(C(F)(F)F)cc4)n3)cnn2n1 [GW819776]	0	0	0	28	14	0	26	48	52	0	9	6	42	20	2	1	23	0	48	9
Cc1n[nH]c2cc(Nc3ccnc(Nc4cccc(CN5CCOCC5)c4)n3)ccc12 [GW682569]	25	0	77	0	92.2	13	65	90.8	0	0	9	16	34	0	57	0	0	0	63	0
O=C(Nc1ccc(Oc2ccc3nc(NC(=O)C4CC4)cn3n2)c(F)c1)c1cccn(-c2ccccc2)c1=O	0	3	10	0	14	16	24	0	23	0	1	0	30	0	0	0	0	0	54	44
COc1cccc(CNC(=O)NC2CCN(c3ccnc(Nc4cc(OC)c(OC)c(OC)c4)n3)C2)c1 (centres unmarked) [GSK1379765]	45	0	24	0	39	0	73	64	0	8	0	10	9	0	0	0	0	0	36	13
